G9a inh: qHTS Assay for Inhibitors of Histone Lysine Methyltransferase G9a. AID 504332, 2011. hit rate 8.8% among 350,000. Potency, µM (series often up to 102 µM), actives largely listed as inhibitors. G9a H3K9 monomethylation, AlphaScreen, 2 h; also: nearly all actives have a fitted effect of over 75% in size
Target sequence (Q96KQ7 913-1193 limits assumed): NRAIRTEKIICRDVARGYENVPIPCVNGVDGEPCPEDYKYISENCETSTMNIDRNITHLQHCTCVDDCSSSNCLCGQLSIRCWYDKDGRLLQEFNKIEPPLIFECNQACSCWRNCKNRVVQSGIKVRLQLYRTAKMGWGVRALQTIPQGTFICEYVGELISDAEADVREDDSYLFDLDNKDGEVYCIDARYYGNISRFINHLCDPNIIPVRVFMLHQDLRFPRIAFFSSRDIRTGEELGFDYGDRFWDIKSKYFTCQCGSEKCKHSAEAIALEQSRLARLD
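Chemiluminescent proximity detection of H3K9 monomethylation, read after 10 min bead incubation in the dark. Reaction: 20 nM G9a, 500 nM biotin-H3K9 peptide, 20 uM SAM cofactor, 2 h, room temperature, following 15 min enzyme-compound preincubation.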
L3MBTL1 block: qHTS Assay for the Inhibitors of L3MBTL1; Lethal(3)malignant brain tumor-like protein 1 (Homo sapiens), Q9Y468; AlphaScreen L3MBTL1–H3K9me1 peptide binding; Potency, µM (titrated, usually from 57.1 µM), most hits filed as inhibitors; hit rate 0.66% among 230,000; AID 485360, 2010; also: nearly all actives have a fitted effect of over 60% in size
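AlphaScreen proximity signal between nickel-chelate acceptor and streptavidin donor beads (final 10 ug/mL) reports binding of 50 nM L3MBTL1 to 75 nM biotin-H3 K9me1 peptide; complex incubated with compounds 30 min at room temperature; cefsulodin titration as control.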
BAZ2B block: qHTS Assay for Inhibitors of BAZ2B | Bromodomain adjacent to zinc finger domain protein 2B (Homo sapiens), Q9UIF8 | AlphaScreen BAZ2B-H3K14Ac peptide displacement | Potency, µM (series often up to 114 µM), usual class: inhibitors | hit rate 4.4% among 360,000 | AID 504333, 2011; also: nearly all actives have a fitted effect of over 60% in size
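AlphaScreen displacement: compounds (up to 110uM) incubated 30 min at room temperature with a preformed 50 nM BAZ2B/50 nM biotinylated H3K14Ac peptide complex in PBS pH 7.4 with Tween-20. Donor and acceptor beads at 10 ug/mL final added, 20 min light-protected before reading.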
Sfp PPTase inh: qHTS Assay for Inhibitors of Bacillus subtilis Sfp phosphopantetheinyl transferase (PPTase); Biochemical Sfp PPTase activity, qHTS; Potency, µM, most hits filed as inhibitors; hit rate 3.5% among 310,000; AID 1490, 2009;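 also: the enzyme is Sfp with the accession as filed and its product quenches rhodamine fluorescence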
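Reaction rates are the 30-min fluorescence difference (ex 525, em 598 nm) in wells containing 15 nM Sfp, 5 uM rhodamine-CoA and 12.5 uM BHQ-2-YbbR at pH 7.6 with 10 mM MgCl2.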
HP1b binding inh: HTS for Inhibitors of HP1-beta Chromodomain Interactions with Methylated Histone Tails. Potency, µM (top dose mostly 114 µM), most hits filed as inhibitors. hit rate 0.56% among 390,000. AlphaScreen HP1-beta / biotin-H3K9me3 peptide binding. AID 540317, 2011. Chromobox protein homolog 1 (Homo sapiens), P83916; also: nearly all actives have a fitted effect of over 70% in size
Target sequence (P83916 whole entry, looked up): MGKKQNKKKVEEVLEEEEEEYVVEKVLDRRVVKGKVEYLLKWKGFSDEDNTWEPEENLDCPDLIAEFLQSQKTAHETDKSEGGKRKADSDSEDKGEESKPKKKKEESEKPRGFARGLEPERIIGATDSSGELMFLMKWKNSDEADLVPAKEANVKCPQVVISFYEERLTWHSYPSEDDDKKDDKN
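HP1-beta protein (50 nM final) preincubated 30 min at room temperature with biotinylated H3(1-18)K9me3 peptide (50 nM) in PBS pH 7.4, 0.01% Tween-20, then compound added for 30 min. AlphaScreen streptavidin donor/nickel chelate acceptor beads (10 ug/mL final), 30 min dark, luminescence read.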
JMJD2A Tudor inh: qHTS Assay for Inhibitors of JMJD2A-Tudor Domain; Lysine-specific demethylase 4A (Homo sapiens), O75164; AlphaScreen JMJD2A-Tudor / H3K4me3 peptide binding; Potency, µM (titrated, usually from 114 µM), hits mostly inhibitors; hit rate 4.4% among 390,000; AID 504339, 2011; also: nearly all actives have a fitted effect of over 50% in size
Large screens that a line does not name were inactive. Only some compounds are listed: those with a hit (about 12% of all), similar ones and a draw of the others. Calls follow the shape of the dose curve; as a rule, active = well fitted curve in the direction sought with a large enough effect; inconclusive = small, poorly fitted or top-dose-only effect, or another doubt; inactive = no such curve, though single readings can be large; an effect the other way counts as inactive or inconclusive.

CCOc1ccc(-n2c(Cc3cc(=O)[nH]c(=O)[nH]3)nnc2SCC(N)=O)cc1	G9a inh 45µM, BAZ2B block inconclusive (no result: L3MBTL1 block)
CCc1ccc(-n2c(N3CCN(c4ccc(F)cc4)CC3)nc3ccccc3c2=O)cc1	G9a inh inconclusive (no result: L3MBTL1 block, BAZ2B block, Sfp PPTase inh)
N#Cc1ccc(N2CCc3ccccc3C2)c([N+](=O)[O-])c1	G9a inh inconclusive, BAZ2B block inconclusive, Sfp PPTase inh 44.7µM, JMJD2A Tudor inh inconclusive
COc1ccc(CNC(=O)c2ccc(S(=O)(=O)N3CCOCC3)cc2)cc1	none (no result: Sfp PPTase inh)
Cc1ccc(NC(=O)CN2C(=O)CSc3ccc(S(=O)(=O)N(C)C)cc32)cc1C	none (no result: L3MBTL1 block, Sfp PPTase inh)
O=C(CSc1nnc(NC2CCCCC2)s1)NN1C(=O)NC2(CCCCC2)C1=O	G9a inh 45µM, JMJD2A Tudor inh inconclusive
CCSc1ccc(C(=O)NCC(=O)O)cc1	none (no result: G9a inh)
COc1cc(/C=N/Nc2nc(-c3ccc(S(=O)(=O)N(C)C)cc3)cs2)ccc1O	G9a inh 14µM, Sfp PPTase inh 79µM
O=C(NC(=S)Nc1ccccc1N1CCOCC1)c1sc2ccccc2c1Cl	G9a inh inconclusive
COc1ccc(C2c3c(n(C)c4ccccc34)C(=O)N2CC(=O)Nc2c(C)cc(C)cc2C)cc1 (stereo not given)	G9a inh inconclusive (no result: L3MBTL1 block, Sfp PPTase inh)
CN(C(=O)CSc1nnc(NCc2ccccc2)s1)C1CCS(=O)(=O)C1 (stereo not given)	G9a inh 50µM
O=C(N[C@@H](Cc1ccccc1)C(=O)O)c1cccnc1	G9a inh 50µM (no result: L3MBTL1 block)
N#Cc1cccc(NC(=O)COC(=O)CCc2nc3ccccc3c(=O)[nH]2)c1	G9a inh 12.6µM (no result: L3MBTL1 block)
CCOc1cc(/C=C(\C#N)C(N)=O)cc(CSc2ccccc2)c1O	none (no result: G9a inh, L3MBTL1 block, BAZ2B block, HP1b binding inh, JMJD2A Tudor inh)
O=c1cc(CSc2nnnn2-c2ccccc2)[nH]c2[nH]n(-c3ccccc3)c(=O)c12	G9a inh inconclusive, BAZ2B block inconclusive, JMJD2A Tudor inh 89µM
CC(NC(=O)CSc1nc2sc3c(c2c(=O)n1-c1ccccc1)CCCC3)c1ccccc1 (stereo not given)	none
COc1ccc(NS(=O)(=O)c2cccc(C(=O)NNC(=O)NCCCl)c2)cc1	G9a inh 50µM
Cc1ccc(C)c(N2CCN(C(=O)c3c(C)oc4nc(C)nc(N5CCOCC5)c34)CC2)c1	G9a inh inconclusive (no result: L3MBTL1 block, Sfp PPTase inh)
O=S(=O)(NCCc1csc2nc(-c3ccc(F)cc3)nn12)c1ccc(Oc2ccccc2)cc1	none (no result: L3MBTL1 block, Sfp PPTase inh)
CCN(CC)CCN1c2ccccc2Sc2ccccc21	G9a inh inconclusive, BAZ2B block 71µM, HP1b binding inh 45µM, JMJD2A Tudor inh 2.8µM (no result: L3MBTL1 block)
CCCc1cc2c(c(=O)o1)C(O)C1OC1C2=O (stereo not given)	none (no result: G9a inh, L3MBTL1 block, BAZ2B block, HP1b binding inh, JMJD2A Tudor inh)
COc1cc(C2/C(=C(\O)c3ccc4c(c3)CC(C)O4)C(=O)C(=O)N2CCN2CCOCC2)cc(OC)c1OC (stereo not given)	G9a inh 70.8µM, JMJD2A Tudor inh inconclusive (no result: L3MBTL1 block)
Nc1cc(C(=O)O)c(N)c2c1C(=O)c1ccccc1C2=O	G9a inh inconclusive, BAZ2B block 14µM, Sfp PPTase inh inconclusive, HP1b binding inh 14µM, JMJD2A Tudor inh inconclusive (no result: L3MBTL1 block)
CCc1cccc(C)c1NC(=O)CN1C(=O)C2(SCC(=O)N2c2cc(C)cc(C)c2)c2ccccc21 (stereo not given)	none (no result: L3MBTL1 block, Sfp PPTase inh)
Fc1ccc(C(c2nnnn2Cc2ccco2)N2CCN(C3CCCCC3)CC2)cc1 (stereo not given)	none (no result: L3MBTL1 block)
Cc1cc(C)c(/C([O-])=C(/C(=S)Nc2ccc(SC(F)F)cc2)[n+]2ccccc2)cc1C	G9a inh 35µM, L3MBTL1 block inconclusive, BAZ2B block 22µM, JMJD2A Tudor inh inconclusive
S=C(NCCc1ccccc1)NCCc1ccccc1	none
O=C(NC(=S)Nc1ccccn1)c1ccc(-c2ccccc2)cc1	none (no result: L3MBTL1 block)
COc1cc(/C=N\Nc2nc3ccccc3o2)cc(OC)c1OC	none
